Reference: PubChem BioAssay (Tox21)
Inconclusive results are not listed. Active and inactive are the calls of the source. Unless noted, the call rests on the fitted dose curve; in most records, active means well fitted curve in the direction sought with a large enough effect in the repeat runs; inconclusive means weak or mixed curves; inactive means no such curve, though single readings can be large; an effect the other way counts as inactive or inconclusive.

Assays:
[1] = target: Estrogen receptor beta (Homo sapiens) (UniProt Q92731); experiment: qHTS assay to identify small molecule agonists of the estrogen receptor beta (ER-beta) signaling pathway (AID 1259377; active means well fitted activation curve with a large enough effect in the signal ratio in the repeat runs, not every such curve was filed as active; the % refers to the signal ratio; further: potency means the concentration at half of the fitted maximal effect)
Summary of the method: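 Reporter cells (HEK293T, ER-beta-UAS-bla) receive compounds or DMSO after a 6 hr pre-incubation. They then incubate 16 hr at 37C/5% CO2, and fluorescence from LiveBLAzer B/G substrate is measured after 2 hours at room temperature.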

[2] = target: Estrogen receptor beta (Homo sapiens) (UniProt Q92731); experiment: qHTS assay to identify small molecule antagonists of the estrogen receptor beta (ER-beta) signaling pathway (AID 1259378; active means well fitted inhibition curve with a large enough effect in the signal ratio in the repeat runs, not every such curve was filed as active; the % refers to the signal ratio; further: potency means the concentration at half of the fitted maximal effect)
Summary of the method: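 ER-beta-UAS-bla HEK293T (GripTite) cells in 2% charcoal-stripped FBS medium were preincubated 6 hr at 37C, dosed with compound, then stimulated with 1 nM E2 (final) for 16 hr; beta-lactamase reporter read by B/G FRET fluorescence after 2 hr substrate loading.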

[3] = qHTS assay to identify small molecule agonists of the androgen receptor (AR) signaling pathway in the presence of an antagonist - cell viability counter screen (AID 1259379);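 further: MDA-kb2 human breast cancer cells carrying an MMTV luciferase reporter; series mostly up to about 92 µM; nearly all actives have a fitted effect of over 25% in size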
Summary of the method: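 Nilutamide-containing (3.0uM final) MDA-kb2 cultures, 3,000 cells/well, were treated with compounds across 15 concentrations. After 16 hr at 37C with no CO2, cell viability was determined by CellTiter-Fluor fluorescence in the luciferase assay wells.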

[4] = qHTS assay to identify small molecule agonists of the estrogen receptor beta (ER-beta) signaling pathway - cell viability counter screen (AID 1259380); further: nearly all actives have a fitted effect of over 30% in size; further: potency means the concentration at half of the fitted maximal effect
Summary of the method: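 Steps: plate ER-beta-UAS-bla HEK293T cells, rest 6 hr; add compounds in DMSO; incubate 16 hr at 37C, 5% CO2; add FRET substrate 2 hr; add CellTiter-Glo, wait 30 min at room temperature; read luminescence.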

[5] = qHTS assay to identify small molecule antagonists of the estrogen receptor beta (ER-beta) signaling pathway - cell viability counter screen (AID 1259382); further: series mostly up to about 92 µM; nearly all actives have a fitted effect of over 55% in size
Summary of the method: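 Viability is scored by CellTiter-Glo luminescence (30 min, room temperature) in ER-beta-UAS-bla HEK293T wells already read for reporter fluorescence. Compound exposure lasts 16 hr at 37C alongside 1nM 17-beta-estradiol in charcoal-stripped serum medium.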

[6] = target: Estrogen receptor (Homo sapiens) (UniProt P03372); experiment: qHTS assay to identify small molecule agonists of the estrogen receptor alpha (ER-alpha) signaling pathway in the presence of an antagonist (AID 1259383; calls by dose curve; further: nearly all actives have a fitted effect of over 15% in size; further: potency means the concentration at half of the fitted maximal effect; on activation: top concentration of the series differs between compounds)
Summary of the method: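 Readout was ERE-driven luciferase luminescence in VM7Luc4E2 cells, which express full-length ER-alpha endogenously. Compounds were tested at 15 concentrations for 22hr alongside 10.0nM ICI-182,780 (final concentration).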

[7] = qHTS assay to identify small molecule agonists of the estrogen receptor alpha (ER-alpha) signaling pathway in the presence of an antagonist - cell viability counter screen (AID 1259386);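 further: series mostly up to about 92 µM; cells exposed to compounds for 22 h at 37 °C before the viability read; nearly all actives have a fitted effect of over 30% in size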
Summary of the method: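 In this counter screen, compound effects on VM7Luc4E2 viability were tested in the presence of the antagonist ICI-182,780 at 10.0nM final. Compounds were dosed at 15 concentrations, exposure lasted 22hr, and the CellTiter-Fluor signal was read.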

[8] = qHTS assay to identify small molecule agonists or antagonists of the thyroid stimulating hormone receptor (TSHR) signaling pathway - wild type cell line counter screen (AID 1259384; calls by dose curve)
Summary of the method: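 Wild-type HEK293 cells were plated 18 h at 37 C/5% CO2, pin-dosed with compound plus Ro20-1724 medium, held 30 min at room temperature, then given cAMP-d2 and anti-cAMP-cryptate; fluorescence was read after 1 h. Fifteen concentrations, triplicate.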

[9] = target: Thyrotropin receptor (Homo sapiens) (UniProt P16473); experiment: qHTS assay to identify small molecule antagonists of the thyroid stimulating hormone receptor (TSHR) signaling pathway (AID 1259385; calls by dose curve; further: nearly all actives have a fitted effect of over 20% in size; further: potency means the concentration at half of the fitted maximal effect)
Summary of the method: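 TSHR-HEK293 cells were plated and held 18 h at 37C/5% CO2, then given compound plus Ro20-1724 and stimulated with TSH at 1.5 ng/mL final. After 30 min at room temperature, cAMP was detected with cAMP-d2/anti-cAMP-cryptate (1 h) by fluorescence.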

[10] = target: Androgen receptor (Homo sapiens) (UniProt P10275); experiment: qHTS assay to identify small molecule agonists of the androgen receptor (AR) signaling pathway in the presence of an antagonist (AID 1259381; calls by dose curve; further: nearly all actives have a fitted effect of over 15% in size)
Summary of the method: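 Reporter-gene luminescence from MDA-kb2 cells exposed 16hr at 37C (0% CO2) to 15-point compound titrations with 3.0uM final nilutamide as AR antagonist.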

Measured: Potency

Sequence of Androgen receptor (Homo sapiens) (P10275 whole entry, looked up): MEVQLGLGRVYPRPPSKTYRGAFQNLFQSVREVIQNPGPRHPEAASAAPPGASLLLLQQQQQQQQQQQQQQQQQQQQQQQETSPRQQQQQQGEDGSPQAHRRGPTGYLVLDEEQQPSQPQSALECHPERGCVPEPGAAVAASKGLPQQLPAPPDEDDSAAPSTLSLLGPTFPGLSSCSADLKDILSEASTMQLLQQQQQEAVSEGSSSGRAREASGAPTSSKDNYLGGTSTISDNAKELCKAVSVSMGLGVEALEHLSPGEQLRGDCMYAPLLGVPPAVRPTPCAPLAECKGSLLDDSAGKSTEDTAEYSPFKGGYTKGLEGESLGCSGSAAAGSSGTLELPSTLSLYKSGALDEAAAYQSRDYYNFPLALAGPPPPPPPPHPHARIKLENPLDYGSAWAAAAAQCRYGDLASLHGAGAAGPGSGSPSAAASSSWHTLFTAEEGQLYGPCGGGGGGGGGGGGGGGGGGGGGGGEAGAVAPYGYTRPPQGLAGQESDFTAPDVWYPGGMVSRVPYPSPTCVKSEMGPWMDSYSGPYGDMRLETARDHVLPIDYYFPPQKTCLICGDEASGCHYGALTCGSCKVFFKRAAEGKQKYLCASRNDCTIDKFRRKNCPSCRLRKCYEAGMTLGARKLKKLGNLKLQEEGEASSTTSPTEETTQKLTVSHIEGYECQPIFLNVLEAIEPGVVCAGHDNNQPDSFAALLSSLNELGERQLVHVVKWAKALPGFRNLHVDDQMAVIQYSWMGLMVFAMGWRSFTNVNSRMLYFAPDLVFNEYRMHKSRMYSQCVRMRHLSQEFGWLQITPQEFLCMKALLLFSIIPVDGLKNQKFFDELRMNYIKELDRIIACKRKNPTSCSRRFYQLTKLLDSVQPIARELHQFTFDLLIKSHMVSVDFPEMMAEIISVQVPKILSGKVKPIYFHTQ
Sequence of Estrogen receptor (Homo sapiens) (P03372 whole entry, looked up): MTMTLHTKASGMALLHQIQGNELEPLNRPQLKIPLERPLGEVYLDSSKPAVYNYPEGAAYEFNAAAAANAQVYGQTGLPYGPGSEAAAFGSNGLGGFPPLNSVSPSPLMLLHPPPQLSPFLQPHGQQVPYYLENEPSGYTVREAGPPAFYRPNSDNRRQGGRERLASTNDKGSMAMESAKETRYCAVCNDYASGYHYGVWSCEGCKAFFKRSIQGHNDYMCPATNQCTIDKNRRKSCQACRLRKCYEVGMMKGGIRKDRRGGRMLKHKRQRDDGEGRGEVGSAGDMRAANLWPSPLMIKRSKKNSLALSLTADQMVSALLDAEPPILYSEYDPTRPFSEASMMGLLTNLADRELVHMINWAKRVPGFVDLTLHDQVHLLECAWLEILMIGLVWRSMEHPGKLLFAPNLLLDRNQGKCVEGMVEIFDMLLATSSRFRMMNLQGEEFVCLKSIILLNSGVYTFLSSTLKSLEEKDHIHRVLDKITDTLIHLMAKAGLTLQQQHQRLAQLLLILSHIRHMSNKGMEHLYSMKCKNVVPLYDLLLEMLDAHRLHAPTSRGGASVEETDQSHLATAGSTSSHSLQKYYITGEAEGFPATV
Sequence of Estrogen receptor beta (Homo sapiens) (Q92731 whole entry, looked up): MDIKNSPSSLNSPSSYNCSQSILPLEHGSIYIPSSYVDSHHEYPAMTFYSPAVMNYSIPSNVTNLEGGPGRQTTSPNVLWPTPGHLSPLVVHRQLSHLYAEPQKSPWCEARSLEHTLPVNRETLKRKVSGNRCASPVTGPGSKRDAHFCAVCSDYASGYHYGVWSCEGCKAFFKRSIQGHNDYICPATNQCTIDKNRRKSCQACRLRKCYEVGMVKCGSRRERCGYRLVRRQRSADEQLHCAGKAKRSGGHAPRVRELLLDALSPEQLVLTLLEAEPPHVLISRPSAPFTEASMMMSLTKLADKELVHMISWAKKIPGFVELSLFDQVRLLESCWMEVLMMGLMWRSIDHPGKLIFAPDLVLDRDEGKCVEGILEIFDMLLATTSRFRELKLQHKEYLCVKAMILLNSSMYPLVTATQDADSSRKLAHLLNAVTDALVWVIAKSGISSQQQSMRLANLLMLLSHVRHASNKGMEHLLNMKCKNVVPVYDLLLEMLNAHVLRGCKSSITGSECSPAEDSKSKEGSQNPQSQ
Sequence of Thyrotropin receptor (Homo sapiens) (P16473 whole entry, looked up): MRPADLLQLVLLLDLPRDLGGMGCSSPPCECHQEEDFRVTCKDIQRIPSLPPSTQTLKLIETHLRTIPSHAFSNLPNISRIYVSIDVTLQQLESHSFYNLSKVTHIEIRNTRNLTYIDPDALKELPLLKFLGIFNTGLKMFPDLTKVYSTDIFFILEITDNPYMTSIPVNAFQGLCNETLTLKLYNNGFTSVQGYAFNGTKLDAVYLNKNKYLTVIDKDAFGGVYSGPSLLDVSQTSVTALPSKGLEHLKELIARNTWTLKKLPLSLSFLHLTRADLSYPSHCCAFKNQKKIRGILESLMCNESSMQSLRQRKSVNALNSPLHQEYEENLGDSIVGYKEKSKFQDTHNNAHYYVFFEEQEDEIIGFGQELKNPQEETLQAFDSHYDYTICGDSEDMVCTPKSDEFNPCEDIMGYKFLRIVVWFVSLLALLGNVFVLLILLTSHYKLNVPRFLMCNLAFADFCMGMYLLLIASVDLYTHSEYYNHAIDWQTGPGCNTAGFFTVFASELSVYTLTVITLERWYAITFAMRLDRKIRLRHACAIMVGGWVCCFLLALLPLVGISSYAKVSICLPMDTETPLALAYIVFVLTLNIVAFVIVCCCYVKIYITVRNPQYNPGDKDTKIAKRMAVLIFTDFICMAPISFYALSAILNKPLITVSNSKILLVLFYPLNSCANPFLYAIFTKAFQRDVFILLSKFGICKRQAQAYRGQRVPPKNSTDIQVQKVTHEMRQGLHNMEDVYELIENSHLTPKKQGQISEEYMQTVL

C=C(C)C(=O)OCCN(C)C
not listed: [8] | [9] | [10]
inactive: all other assays above

O=C(O)/C=C/c1cnc[nH]1
not listed: [5] | [6] | [10]
inactive: all other assays above

Cc1c(Cn2ccnc2)c2ccccc2n1CCC(=O)O
not listed: [6] | [8] | [10]
inactive: all other assays above

O=[N+]([O-])c1cccc(Cl)c1Cl
not listed: [8] | [10]
inactive: all other assays above

CCN(CC)CCc1nc(-c2ccccc2)no1
not listed: [10]
inactive: all other assays above

c1ccc(CNCc2ccccc2)cc1
not listed: [4] | [10]
inactive: all other assays above

Nc1cnn([C@@H]2O[C@H](CO)[C@@H](O)[C@H]2O)c(=O)n1
active: [2] 27.3 µM
not listed: [8] | [10]
inactive: all other assays above

CC(=O)N(O)CCCCCNC(=O)CCC(=O)N(O)CCCCCNC(=O)CCC(=O)N(O)CCCCCN
not listed: [9]
inactive: all other assays above

CCCCCCOC(=O)CCC
not listed: [6] | [10]
inactive: all other assays above

CNS(=O)(=O)Cc1ccc2[nH]cc(CCN(C)C)c2c1
inactive: [1] | [2] | [3] | [4] | [7]

O=c1c2ccccc2nnn1CCl
not listed: [9] | [10]
inactive: all other assays above

N[C@H]1C(O)O[C@H](CO)[C@H](O)[C@@H]1O (some centres undefined)
not listed: [4]
inactive: all other assays above

O=C(c1ccc(O)cc1)c1ccc(O)cc1
active: [1] 6.11 µM | [6] 21.7 µM
not listed: [5] | [8]
inactive: all other assays above

CCCCCOC(=O)COc1cc(N2C(=O)C3=C(CCCC3)C2=O)c(F)cc1Cl
not listed: [4] | [9] | [10]
inactive: all other assays above

CCCCCC(CO)CCC (centres undefined)
not listed: [4] | [6] | [10]
inactive: all other assays above

C=C(C)C(=O)OC(C)C
not listed: [3] | [8]
inactive: all other assays above

CCCCOc1cc(C(=O)OCCN(CC)CC)ccc1N
inactive: [1] | [2] | [4] | [5] | [6] | [7]

Cc1ccc(O)c([C@H](CCN(C(C)C)C(C)C)c2ccccc2)c1
active: [4] 26.6 µM
inactive: [1] | [2] | [8] | [9]

CC(=O)[C@@]1(O)CC[C@H]2[C@@H]3C[C@H](C)C4=CC(=O)CC[C@]4(C)[C@H]3CC[C@@]21C
inactive: [1] | [2] | [6] | [8] | [9] | [7]

ClC(Cl)(Cl)c1ccc(C(Cl)(Cl)Cl)cc1
inactive: [1] | [2] | [3] | [6] | [8] | [7]

CC(C)(C)c1cc(O)c(C(C)(C)C)cc1O
active: [2] 30.6 µM | [9] 61.1 µM
inactive: [1] | [10] | [5] | [6]

CCCCCCCCCCCCCCC1CO1 (centres undefined)
not listed: [3] | [10]
inactive: all other assays above

CCc1nn(C2CCCCC2)c2cc(C3(C#N)CCC(C(=O)O)CC3)ccc12 (centres undefined)
inactive: [1] | [5] | [6]
active: [2] 13.7 µM | [4] 8.63 µM

CCCCCCCCCO
not listed: [4] | [10]
inactive: all other assays above

CCCCOCCOCCOCCOCCO
not listed: [4] | [10]
inactive: all other assays above

Cc1cccc(C(C)(C)C)c1O
inactive: [1] | [2] | [5] | [6] | [7]

C=CC(=O)OCC(C)OCC(C)OCC(C)OC(=O)C=C (centres undefined)
active: [2] 61.1 µM
inactive: [1] | [5] | [6]

CCCCCCc1ccc(N)cc1
active: [4] 27.3 µM
not listed: [2]
inactive: all other assays above

O=C1CCCCCO1
not listed: [4] | [5] | [10]
inactive: all other assays above

O=C(/C=C/c1ccc(O)c(O)c1)O[C@@H]1C[C@](O)(C(=O)O)C[C@@H](O)[C@H]1O
inactive: [1] | [2] | [4]
